# From PubChem BioAssay
# S16 viability – toxic to S16 Pmp22-F2sN Schwann cells. S16 Pmp22-F2sN Schwann cells viability, CellTiter-Glo, 24 h. Potency, µM (doses to about 57.5 µM), inactives show top-dose activity change, negative = cytotoxicity, hits mostly cytotoxic. 0.48% of 43,000 active; note: potency is the fitted concentration of half-maximal effect; % is set by controls: 0 for no effect and ±100 for the full control effect; nearly all actives have a fitted effect of over 65% in size
#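 Used to flag compounds lowering reporter output through toxicity, this quantitative HTS measures ATP-based CellTiter-Glo luminescence in S16 Pmp22-F2sN Schwann cells after 24 h compound exposure at 37C.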
# HTT promoter inh – HTT promoter inhibition | HEK293 HTT promoter firefly luciferase reporter, 24 h | Potency, µM (series often up to 57.5 µM), inactives show at the top dose activity change, negative = inhibition, usual class: inhibitors | 0.93% of 48,000 active | AID 1508623; note: potency is the fitted concentration of half-maximal effect; nearly all actives have a fitted effect of over 50% in size
#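 Firefly luciferase signal from promoter-reporter HEK293 cells was scaled between vehicle (0%) and zero RLU (-100%). Compounds were tested at final concentrations of up to 57.5 uM over 24 h at 37 degrees C. PTC124 at 50 uM final served as control inhibitor.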
# HTT-AS promoter – activates huntingtin-antisense promoter activity; HEK293 HTT-AS promoter firefly luciferase reporter, 24 h; response scale: percent change from vehicle, -100% = no light; Potency, µM (series often up to 57.5 µM), without a hit: top-dose activity change, positive = activation, most hits filed as activators; 0.24% of 48,000 active; AID 1508624; note: potency is the fitted concentration of half-maximal effect; nearly all actives have a fitted effect of over 55% in size
#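 HEK293 luciferase promoter-reporter cells (2,500/well) plated 24 h, then compounds added at up to 57.5 uM final for 24 h at 37 °C. Firefly luminescence by Dual-Glo, normalized to vehicle (0%) and zero RLU (-100%).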
# FH mod – Identification of activators of human fumarate hydratase by quantitative high-throughput screening. Fumarate hydratase, mitochondrial (Homo sapiens), P07954. FH coupled MDH/diaphorase resazurin fluorescence, 15 min. Potency, µM (series often up to 79.9 µM), for the others: at the highest dose activity change, negative = inhibition, most hits filed as inhibitors. 0.22% of 54,000 active. AID 1347055, 2019; note: potency is the fitted concentration of half-maximal effect; % is set by controls: 0 for no effect and ±100 for the full control effect; the screen sought activators but most active calls are inhibition curves; nearly all actives have a fitted effect of over 45% in size
# Target sequence (P07954 whole entry, looked up): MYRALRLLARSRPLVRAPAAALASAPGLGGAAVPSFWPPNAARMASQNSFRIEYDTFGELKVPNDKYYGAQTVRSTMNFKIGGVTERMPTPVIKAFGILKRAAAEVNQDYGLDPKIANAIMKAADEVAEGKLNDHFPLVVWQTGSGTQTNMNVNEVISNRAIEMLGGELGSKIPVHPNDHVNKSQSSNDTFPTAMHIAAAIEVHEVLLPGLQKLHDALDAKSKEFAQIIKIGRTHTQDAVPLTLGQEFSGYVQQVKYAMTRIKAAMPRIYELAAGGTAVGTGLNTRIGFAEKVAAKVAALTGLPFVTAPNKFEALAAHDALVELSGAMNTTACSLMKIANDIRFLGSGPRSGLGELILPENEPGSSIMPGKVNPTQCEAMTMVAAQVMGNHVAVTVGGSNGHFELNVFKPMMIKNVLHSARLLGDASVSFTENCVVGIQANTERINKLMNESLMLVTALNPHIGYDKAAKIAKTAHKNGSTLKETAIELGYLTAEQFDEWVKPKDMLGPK
# mTORC1 inh – reduces mTORC1 signaling in Tsc2 and p53 null MEF cells. 0.78% of 44,000 active. Potency, µM (doses to about 38.3 µM), without a hit: at the top dose activity change, negative = inhibition, most hits filed as inhibitors. Tsc2-/- p53-/- MEF, phospho-rpS6 immunofluorescence/PI, 24 h. AID 493208;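 note: potency is the fitted concentration of half-maximal effect; plate controls were DMSO for no effect and rapamycin for full effect; nearly all actives have a fitted effect of over 50% in size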
#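 Tsc2-/-, p53-/- mouse embryonic fibroblasts (empty-vector line) exposed to compound 24 hrs at 37 C, fixed, immunostained for phospho-rpS6 and counterstained with propidium iodide. Acumen laser scanning gives % positive cells from Alexa 488/PI ratio, thresholded using 7.5 nM rapamycin; PI count gives viability.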
# PMP22 txn – PMP22 gene transcription modulation | S16 Pmp22-F2sN Schwann cells, FLuc/NLuc coincidence luminescence, 24 h | Potency, µM (doses to about 57.5 µM), for the others: at the highest dose activity change, negative = inhibition, usual class: inhibitors | 2% of 43,000 active; active = clear falling dose curves in both reporters; inconclusive = both reporters move, but less clearly or upward; inactive = either reporter flat; the % is the NLuc reporter signal; note: potency is the fitted concentration of half-maximal effect; % is set by controls: 0 for no effect and ±100 for the full control effect
#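 S16 Schwann cells carrying FLuc/NLuc coincidence reporter in the Pmp22 3' UTR treated with compound 24 h at 37C; FLuc then NLuc luminescence read sequentially by dual-luciferase reagents.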
# NLuc sat counter – NanoLuc enzyme inhibition artifact for PMP22 screen | shares compounds with PMP22 txn | Secreted NLuc enzyme (filtered S16 cell medium), Nano-Glo luminescence | Potency, µM (series often up to 57.5 µM), for the others: at the top dose activity change, negative = inhibition, most hits filed as inhibitors | 4% of 690 active | AID 1508638; note: potency is the fitted concentration of half-maximal effect; % is set by controls: 0 for no effect and ±100 for the full control effect
# NLuc Km ctr – counter-screen for PMP22 expression modulators: NanoLuc inhibition at Km; shares compounds with PMP22 txn; 5% of 690 active; Potency, µM (series often up to 57.5 µM), for inactives: top-dose activity change, negative = inhibition, actives largely listed as inhibitors; secreted NLuc enzyme, coelenterazine luminescence, Km conditions; note: potency is the fitted concentration of half-maximal effect; % is set by controls: 0 for no effect and ±100 for the full control effect
# FLuc ctr PMP22 – counter-screen for PMP22 expression modulators: firefly luciferase inhibition. purified P. pyralis FLuc, luminescence, 10 min. shares compounds with PMP22 txn. Potency, µM (titrated, usually from 57.5 µM), without a hit: at the highest dose activity, negative = inhibition, hits mostly inhibitors. 690 tested, under 10 active. AID 1508640; note: % of control where 0% means no effect
# S16 viab conf – confirmation of cytotoxicity in S16 Pmp22-F2sN Schwann cells (luciferase reporters placed in the Pmp22 gene); shares compounds with PMP22 txn; S16 Schwann cells viability, CellTiter-Glo ATP luminescence, 24 h; Potency, µM (titrated, usually from 57.5 µM), inactives show at the top dose activity change, negative = viability loss, actives largely listed as cytotoxic; 7% of 690 active; note: potency is the fitted concentration of half-maximal effect; % is set by controls: 0 for no effect and ±100 for the full control effect
# PMP22 txn conf – PMP22 transcription modulation, confirmatory. 22% of 690 active. AID 1508646. shares compounds with PMP22 txn. Potency, µM (doses to about 57.5 µM), for the others: at the top dose activity change, negative = inhibition, actives largely listed as inhibitors. S16 Schwann cells Pmp22-F2sN, dual luciferase, 24 h; active = clear falling dose curves in both reporters; inconclusive = both reporters move, but less clearly or upward; inactive = either reporter flat; the % is the FLuc reporter signal; note: potency is the fitted concentration of half-maximal effect
# PMP22 HiBiT cnf – rat PMP22 protein level modulation, confirmatory | shares compounds with PMP22 txn | S16 Schwann cells Pmp22-HiBiT, luminescence, 48 h | Potency, µM (series often up to 27.9 µM), without a hit: at the top dose activity change, negative = inhibition, most hits filed as inhibitors | 95 tested, under 10 active | AID 1508647
# Target sequence (P25094 whole entry, looked up): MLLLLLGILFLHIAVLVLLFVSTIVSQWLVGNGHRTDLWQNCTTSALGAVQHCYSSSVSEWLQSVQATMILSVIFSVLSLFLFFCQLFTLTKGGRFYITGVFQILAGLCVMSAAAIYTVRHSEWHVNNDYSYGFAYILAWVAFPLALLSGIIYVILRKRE
# Active calls of the source: *; ? = inconclusive; / = no result given; [ ] = dose if it differs, or a comment. Shown are actives, neighbours in structure and some others; about 3.3% of the full set was active somewhere. Unless noted, calls come from the whole dose curve; as a rule, active = well fitted curve in the direction sought with a large enough effect; inconclusive = small, poorly fitted or top-dose-only effect, or another doubt; inactive = no such curve, though single readings can be large; an effect the other way counts as inactive or inconclusive.
SMILES,S16 viability,HTT promoter inh,HTT-AS promoter,FH mod,mTORC1 inh,PMP22 txn,NLuc sat counter,NLuc Km ctr,FLuc ctr PMP22,S16 viab conf,PMP22 txn conf,others
CC1CCC2(NC1)OC1C(O)C3C4CCC5CC(O[C@@H]6O[C@H](CO)[C@@H](O)[C@H](O)[C@H]6O[C@@H]6O[C@@H](C)[C@H](O)[C@@H](O)[C@H]6O)CCC5(C)C4CCC3(C)C1C2C (some centres undefined),/,/,/,11%[20.6 µM],/,/,/,/,/,/,/,
CCCCCCOc1ccc(/C=C/C(=O)Nc2sc3c(c2C(=O)OC)CCC3)cc1OC,?,?,-94%,-12%,10%,7µM*,-1%,-3%,-11%,11%,39%,
Cc1cccc(-c2nnn3c2nc(NCCc2ccc(S(N)(=O)=O)cc2)c2ccccc23)c1,15%,?,-31%,1%,-1%,-31%,/,/,/,/,/,
COc1ccc(-c2cc3nc(C)c(CCC(=O)N4CCN(c5cc(C)ccc5C)CC4)c(C)n3n2)c(OC)c1,21%,-20%,-22%,?,-5%,14µM*,?,0%,-5%,-7%,-39%,
Cc1ccc2oc(-c3cc(NC(=O)c4cccs4)cc(C)c3O)nc2c1,9%,-7%,4%,-19%,8%,-31%,/,/,/,/,/,
Cc1c(C(=O)OC2CCC(C)CC2)[nH]c2c1C(=O)CC(c1ccccc1Cl)C2 (centres undefined),-28%,-21%,-17%,-6%,?,10µM*,?,-5%,6%,10%,-23%,
CCOc1ccc2oc(=O)cc(CN3CCN(Cc4ccc(F)cc4)CC3)c2c1,?,-18%,-24%,-13%,-5%,14µM*,-9%,9%,-3%,-9%,-17%,
COc1ccc(-c2cc(C(F)(F)F)nc(NCCc3ccccc3)n2)cc1OC,4%,-14%,-17%,-15%,3%,13µM*,-15%,-18%,1%,-18%,1%,
O=C(Nc1ccccc1C(=O)Nc1ccc(CCO)cc1)c1ccc([N+](=O)[O-])cc1,/,/,/,4%,/,/,/,/,/,/,/,
CC(=O)Nc1cccc(-c2nnc(SCC(=O)c3cc([N+](=O)[O-])ccc3Br)o2)c1,?,0%,-27%,-28%,?,12µM*,11µM*,12µM*,?,9%,17µM*,
COc1ccc(NC(=O)Cn2c(=O)n(Cc3ccccc3Cl)c(=O)c3cc(OC)c(OC)cc32)cc1OC,24%,-3%,-5%,1%,-6%,13µM*,-1%,5%,-2%,11%,2%,
Cc1ccc(S(=O)(=O)c2nc(-c3ccc(F)cc3)oc2N2CCN(c3ccccc3)CC2)cc1,4%,-12%,-15%,-11%,-8%,0%,/,/,/,/,/,
Cn1nnnc1SCCCNCc1ccccc1OCc1ccccc1Cl,?,14µM*,-50%,2%,?,13µM*,-1%,?,1%,-27%,?,
Cc1[nH]c2ccc(F)cc2c1-c1nc2c3cccnc3c3ncccc3c2[nH]1,/,/,/,17%,/,/,/,/,/,/,/,
CC(=O)c1c(C)cccc1O[C@@H]1O[C@H](CO)[C@@H](O)[C@H](O)[C@H]1O,/,/,/,-3%[53.3 µM],/,/,/,/,/,/,/,
CC1CCC2(C=O)C(CO)=CCCC2C1(C)CC(=O)O (centres undefined),/,/,/,-11%,/,/,/,/,/,/,/,
COc1ccccc1NC(=O)CSc1nc2nccnc2c(=O)n1CCc1c[nH]c2ccccc12,-16%,-17%,-29%,1%,1%,13µM*,?,?,-15%,7%,?,
CCN(CCCNC(=O)c1cc(Nc2ccc(OC)cc2OC)nc2ccccc12)c1cccc(C)c1,-7%,-18%,-28%,-21%,2%,15µM*,-13%,-1%,-21%,-4%,-18%,
Cc1ccc(C)c(N2CCN(C(=O)C3CCN(C(=O)c4cc5sccc5n4C)CC3)CC2)c1,-25%,?,-43%,-21%,-2%,?,/,/,/,/,/,
CC1(C)CC2C3=CCC4[C@@]5(C)CC[C@H](OC6OCC(O)C(OC7OC(CO)C(O)C(O)C7O)C6O)C(C)(C)C5CC[C@@]4(C)[C@]3(C)C[C@H](O)[C@@]2(CO)[C@H](OC(=O)c2ccccc2)C1 (some centres undefined),/,/,/,0%[20.6 µM],/,/,/,/,/,/,/,
CC(C)(C)C1CCN(C(=O)n2ncc(C(O)(c3ccccc3)c3ccccc3)n2)CC1,/,/,/,-23%,/,/,/,/,/,/,/,
O=c1oc2ccccc2cc1-c1cn2cc(Cc3ccc(Br)cc3)sc2n1,-1%,-20%,-12%,4%,-13%,?,3%,0%,-2%,1%,?,
Clc1ccc(-c2nnn3c2nc(NCc2ccc4c(c2)OCO4)c2ccccc23)cc1,9%,0%,-1%,0%,-7%,?,/,/,/,/,/,
O=C(CSc1nc2ccsc2c(=O)n1-c1ccc(Br)cc1)NCc1ccc(Cl)cc1,2%,-16%,-24%,1%,?,12µM*,-5%,-2%,5%,3%,?,
COc1ccc(CNC(=O)c2cc(-c3ccc(OC)cc3)nc3n[nH]c(-c4cccc([N+](=O)[O-])c4)c23)cc1,3%,?,0%,4%,1%,?,/,/,/,/,/,
